Source: PubChem BioAssay AID371 (SRMLSC, 2006)
Among all 3,300 compounds or so, about 280 (8.5%) were called active. The full list was thinned out, with actives kept by preference. A number with no mark means an inactive call.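 Rule for the calls: active = mean growth inhibition over the two runs of 50% or more; inactive = mean growth inhibition under 50%.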

experiment: A549 NSCLC cell proliferation inhibitors – ATP luminescence, human non-small cell lung line, primary screen (AID 371); conditions: at 10 µM, stronger effect = higher value;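 note: compound exposure lasted 72 h before the ATP read; 0% = untreated cell signal and 100% = no luminescence left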

Compound	growth inhibition
CCOC(=O)C1=C(C)NC(SCC(=O)Nc2nc(C)cs2)=C(C#N)C1c1cccs1 (stereo not drawn)	86.8% (active)
Cc1ccc(CNC(=O)c2cc3c(=O)n4ccccc4nc3n(CC3CCCO3)c2=N)cc1 (stereo not drawn)	44.3%
Cc1cc2c(C)nc(Cc3ccccc3)nc2o1	1.92%
O=C(O)CCCC(=O)N1CCN(C(c2ccccc2)c2ccccc2)CC1	0.62%
CC(=O)Nc1n[nH]c(S(=O)(=O)Cc2ccc(Cl)cc2Cl)n1	-13.6%
CC(=O)Oc1ccc2c(C)cc(=O)[nH]c2c1	10.7%
COC(=O)NCC12CC3CC(C1)CC(CNC(=O)OC)(C3)C2	2.32%
Cc1nc2sc(C)c(C)c2c(=O)o1	3.93%
CNCCC(Oc1ccc(C(F)(F)F)cc1)c1ccccc1 (stereo not drawn)	91.3% (active)
Cc1ccc(-n2ncc3c(N4CCC(C(N)=O)CC4)ncnc32)c(C)c1	7.75%
COC(=O)CSc1nc2c(c(=O)n(C)c(=O)n2C)n1CCC(C)C	-2.98%
CN(C)CCC=C1c2ccccc2CCc2ccccc21	26.6%
Nc1c2c(nc3ccccc13)N(C1CCCCC1)CC2	38.8%
CCN1CC2=C(OC(N)=C(C#N)C2c2ccccc2)/C(=C\c2ccccc2)C1 (stereo not drawn)	46.8%
Cn1ncc(N=Cc2c(O)ccc3ccccc23)c1C(=O)N1CCOCC1	3.71%
CN1CCN(CCCN2c3ccccc3Sc3ccc(C(F)(F)F)cc32)CC1	93.1% (active)
CCOC(=O)CCNc1n[nH]c(=O)[nH]c1=O	4.05%
Cc1ccc2nc(NCc3ccccc3)[nH]c2c1	66.2% (active)
COc1ccc(C2=Nn3c(nnc3-c3ccccn3)SC2)cc1	50.1% (active)
CC1(C)Cc2c(sc3ncn4nnnc4c23)CO1	0.79%
CC(C)Cc1nc(N2CCN(C(=O)C(C)C)CC2)c(C#N)c2c1CCC2	42.3%

Compound	growth inhibition
Cc1ccc(S(=O)(=O)N2CCN(c3nc(C)c4c(c3C#N)CC(C)(C)OC4)CC2)cc1	30.2%
N#Cc1c(NCCCO)nc(-c2ccccc2)c2c1CCCC2	32.5%
COC(=O)C(NC(C)=O)(Nc1ccc(Br)cc1)C(=O)OC	36.9%
Cc1ccc2nc(C(F)(F)F)c(C#N)c(N)c2c1	63.8% (active)
c1cncc(-c2nnc3sc(C4CCCCC4)nn23)c1	25.4%
Cc1nnc2n(-c3ccccc3)c(=O)c3c4c(sc3n12)CC(C)CC4 (stereo not drawn)	12.7%
CC1(C)Cc2c(c(-c3ccco3)[nH]c(=O)c2C#N)CS1	0.57%
CCNc1nc(Oc2ccccc2)nc(OC(C)C(=O)OCC)n1 (stereo not drawn)	-2.75%
CCC(CC)n1[nH]c(=O)cc1N	1.19%
Cc1cccn2c(=O)c3cc(C(N)=S)c(=N)n(CCCOC(C)C)c3nc12	51.3% (active)
CC1(C)Cc2c(c(-c3ccccc3)nc(N3CCCC3)c2C(N)=O)CO1	7.2%
COc1cc(=O)[nH]c(=O)n1CC(=O)c1ccccc1	-1.03%
COC1=CC(=O)CC(C)C12Oc1c(Cl)c(OC)cc(OC)c1C2=O (stereo not drawn)	51.2% (active)
CCCCCCCCCCCCCCCC(O)C(N)CO (stereo not drawn)	94.3% (active)
COC(=O)CC1=C(C(=O)OC)C(c2ccncc2)C(C#N)=C(N)O1 (stereo not drawn)	3.31%
COc1cccc(OC)c1OCC(C)CNCC1CCCO1 (stereo not drawn)	3.8%
Cc1nc(N2CCN(Cc3ccccc3)CC2)c(C#N)c2c1COC(C)(C)C2	17.5%
COC(=O)c1ccc(C2/C(=C(\O)c3ccc4c(c3)OCCO4)C(=O)C(=O)N2CCCN(C)C)cc1 (stereo not drawn)	3.46%
COc1ccccc1-c1nnc2sc(COc3ccccc3)nn12	22%
Clc1cccc(-c2nn3c(COc4ccccc4)nnc3s2)c1	-1.72%
CC(NC(=O)Nc1ncccn1)(C(F)(F)F)C(F)(F)F	0.51%

Compound	growth inhibition
N#CC1=C(SCC(=O)c2ccccc2)NC2=C(C(=O)CCC2)C1c1ccco1 (stereo not drawn)	69% (active)
Cc1ccc(N(CC(=O)O)C2SC(=O)NC2=O)cc1 (stereo not drawn)	-7.76%
CC1(C)CC(=O)C(C=N)=C(O)C1	1.41%
CC(=O)/C(C#N)=C1\NC(=O)C(Cc2ccccc2Cl)S1 (stereo not drawn)	61.9% (active)
Cc1cc(O)c(C(C)C)cc1N=C1CSC(=O)N1	7.06%
O=C1c2ccccc2C(=O)N1c1ncccn1	8.95%
Brc1ccc(-c2cnnc(N3CCCC3)n2)cc1	24%
CC(NC(=O)Nc1nnc(C(F)(F)F)s1)(C(F)(F)F)C(F)(F)F	11.8%
COc1cc(-c2nn3c(-c4cccnc4)nnc3s2)cc(OC)c1OC	14%
Cc1nc2oc(C(=O)c3ccc(Br)cc3)c(N)c2c2c1COC(C)(C)C2	24.5%
COc1ccc2c(c1)nc(N)n2Cc1ccccc1	21.8%
CCCSc1nnc(NC(=O)Nc2ccc(F)cc2)s1	70.3% (active)
COc1cc2nc(N3CCN(C(=O)c4ccco4)CC3)nc(N)c2cc1OC	82.5% (active)
O=C(O)C1CCCCN1S(=O)(=O)c1cccc2nsnc12 (stereo not drawn)	-0.55%
Cc1cccc(CN2CCN(C(c3ccccc3)c3ccc(Cl)cc3)CC2)c1 (stereo not drawn)	3.35%
CSc1nc(Oc2ccc(=O)[nH]n2)nc(N(C)C)n1	2.49%
O=C(Nc1ccccn1)c1ccc(=O)[nH]n1	5.88%
COc1ccc2[nH]c(C)c(C(=O)CN3CCOCC3)c2c1	-6.74%
CCC(=O)Oc1oc(-c2ccccc2)nc1C=Nc1ccccc1OC	48.5%
COc1cccc(N2CCN(c3ncnc4c3[nH]c3ccccc34)CC2C)c1 (stereo not drawn)	91.9% (active)
COc1ccccc1-c1cc(-c2cc(Cl)ccc2O)n[nH]1	15%
